# Reference: PubChem BioAssay
# Values without a mark were called inactive. A call without a number means that no potency is given here. For part of these data: Potency and affinity values are given separately. The source made the active and inactive calls. Unless noted, how the calls were made is not given here.
# Columns and labels:
# [1] = antimalarial activity against Dd2 strain (AID 2302;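 active means growth inhibition above 50% at the single 2 µM test dose, taken to imply half-maximal potency below 2 µM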); details: P. falciparum Dd2 in RBCs, LDH growth readout, 72 h; at 2 µM; active compounds read high
# [2] = human hepatoma cell viability loss – ATP luminescence, cytotoxicity control for P. falciparum antimalarial project, primary screen (AID 2303;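 active means inhibition above 50%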); details: HepG2 viability, 24-48 h, at 10 µM, active compounds read high
# [3] = target: L-lactate dehydrogenase (Plasmodium falciparum (isolate CDC / Honduras)) (UniProt Q27743); assay: PfLDH activity inhibition – cell lysate, 3D7 strain, counter-screen for P. falciparum growth inhibition project (AID 2304); details: P. falciparum 3D7 crude extract, LDH APAD/NBT absorbance; at 2 µM; active compounds read high
# [4] = inhibition of 3D7 malaria parasite growth – strain 3D7 (AID 2306); details: P. falciparum 3D7 erythrocytic growth, LDH absorbance, 72 h; at 2 µM; active compounds read high
# [5] = target: Calcium-dependent protein kinase 1 (Plasmodium falciparum (isolate 3D7)) (UniProt P62344); assay: PfCDPK1 kinase inhibitors, biochemical, TCAMS library (AID 1159585; cut-off not given, nearly all actives have IC50 up to about 0.98 µM;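 further: inhibitors leave more ATP so luminescence rises with inhibition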); details: recombinant PfCDPK1, Kinase-Glo ATP depletion luminescence
# [6] = target: Plasmodium falciparum protein kinase 6 (PK6, PF3D7_1337100) (UniProt Q8IDW1); assay: PfPK6 kinase inhibitors, biochemical, TCAMS library (AID 1159586); details: recombinant PfPK6, Kinase-Glo ATP depletion luminescence
# [7] = target: Protein kinase 7 (PK7), Plasmodium falciparum 3D7 (PF3D7_0213400) (UniProt Q7YTF7); assay: inhibition of Plasmodium PK7 catalytic activity – biochemical, TCAMS antimalarial set, Kinase-Glo luminescence (AID 1159587); details: recombinant PfPK7, Kinase-Glo ATP depletion luminescence
# [8] = target: Calcium-dependent protein kinase 4 (Plasmodium falciparum (isolate 3D7)) (UniProt Q8IBS5); assay: PfCDPK4 kinase inhibitors, biochemical, TCAMS library (AID 1159588; cut-off not given, nearly all actives have IC50 up to about 0.91 µM); details: recombinant PfCDPK4, Kinase-Glo ATP depletion luminescence
# Calcium-dependent protein kinase 4 (Plasmodium falciparum (isolate 3D7)), sequence (Q8IBS5 whole entry, looked up): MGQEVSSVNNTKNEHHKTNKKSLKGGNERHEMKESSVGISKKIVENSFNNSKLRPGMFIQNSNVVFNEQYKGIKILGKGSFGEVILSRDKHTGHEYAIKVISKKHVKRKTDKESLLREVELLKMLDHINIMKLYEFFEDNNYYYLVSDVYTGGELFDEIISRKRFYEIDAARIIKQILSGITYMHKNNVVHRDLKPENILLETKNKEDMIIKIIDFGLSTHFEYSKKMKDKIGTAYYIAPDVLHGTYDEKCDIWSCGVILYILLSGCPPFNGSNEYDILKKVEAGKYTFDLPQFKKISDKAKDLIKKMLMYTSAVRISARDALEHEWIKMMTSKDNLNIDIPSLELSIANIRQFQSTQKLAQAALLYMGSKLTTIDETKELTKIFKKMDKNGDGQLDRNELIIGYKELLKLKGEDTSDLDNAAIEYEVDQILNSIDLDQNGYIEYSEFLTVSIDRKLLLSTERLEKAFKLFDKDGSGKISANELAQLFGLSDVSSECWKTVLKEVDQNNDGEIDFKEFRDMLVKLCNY
# L-lactate dehydrogenase (Plasmodium falciparum (isolate CDC / Honduras)), sequence (Q27743 whole entry, looked up): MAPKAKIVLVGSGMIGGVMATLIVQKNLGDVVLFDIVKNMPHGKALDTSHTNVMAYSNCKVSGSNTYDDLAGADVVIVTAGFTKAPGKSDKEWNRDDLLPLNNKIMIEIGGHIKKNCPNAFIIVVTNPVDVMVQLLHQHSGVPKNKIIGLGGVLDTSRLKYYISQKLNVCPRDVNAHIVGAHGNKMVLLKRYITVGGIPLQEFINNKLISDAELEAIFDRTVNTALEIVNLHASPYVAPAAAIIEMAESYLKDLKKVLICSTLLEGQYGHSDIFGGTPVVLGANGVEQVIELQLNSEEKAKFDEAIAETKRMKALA
# Protein kinase 7 (PK7), Plasmodium falciparum 3D7 (PF3D7_0213400), sequence (Q7YTF7 1-343): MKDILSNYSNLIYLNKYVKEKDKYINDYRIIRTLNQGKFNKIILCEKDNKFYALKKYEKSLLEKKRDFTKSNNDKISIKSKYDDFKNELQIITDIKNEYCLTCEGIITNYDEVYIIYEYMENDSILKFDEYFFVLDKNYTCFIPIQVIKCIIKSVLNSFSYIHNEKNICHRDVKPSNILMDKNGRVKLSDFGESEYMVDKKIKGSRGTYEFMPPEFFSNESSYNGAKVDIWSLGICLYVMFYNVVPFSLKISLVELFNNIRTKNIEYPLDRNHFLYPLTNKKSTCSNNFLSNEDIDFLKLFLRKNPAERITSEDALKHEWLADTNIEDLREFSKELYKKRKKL
# Plasmodium falciparum protein kinase 6 (PK6, PF3D7_1337100), sequence (Q8IDW1 1-305): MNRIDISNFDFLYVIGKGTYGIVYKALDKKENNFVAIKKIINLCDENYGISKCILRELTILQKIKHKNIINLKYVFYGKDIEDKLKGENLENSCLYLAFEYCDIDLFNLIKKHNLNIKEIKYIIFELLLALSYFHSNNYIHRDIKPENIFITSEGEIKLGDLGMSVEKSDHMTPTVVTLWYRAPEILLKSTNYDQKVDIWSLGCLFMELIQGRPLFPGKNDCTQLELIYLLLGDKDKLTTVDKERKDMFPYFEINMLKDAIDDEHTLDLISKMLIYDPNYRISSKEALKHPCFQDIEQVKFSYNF
# Calcium-dependent protein kinase 1 (Plasmodium falciparum (isolate 3D7)), sequence (P62344 whole entry, looked up): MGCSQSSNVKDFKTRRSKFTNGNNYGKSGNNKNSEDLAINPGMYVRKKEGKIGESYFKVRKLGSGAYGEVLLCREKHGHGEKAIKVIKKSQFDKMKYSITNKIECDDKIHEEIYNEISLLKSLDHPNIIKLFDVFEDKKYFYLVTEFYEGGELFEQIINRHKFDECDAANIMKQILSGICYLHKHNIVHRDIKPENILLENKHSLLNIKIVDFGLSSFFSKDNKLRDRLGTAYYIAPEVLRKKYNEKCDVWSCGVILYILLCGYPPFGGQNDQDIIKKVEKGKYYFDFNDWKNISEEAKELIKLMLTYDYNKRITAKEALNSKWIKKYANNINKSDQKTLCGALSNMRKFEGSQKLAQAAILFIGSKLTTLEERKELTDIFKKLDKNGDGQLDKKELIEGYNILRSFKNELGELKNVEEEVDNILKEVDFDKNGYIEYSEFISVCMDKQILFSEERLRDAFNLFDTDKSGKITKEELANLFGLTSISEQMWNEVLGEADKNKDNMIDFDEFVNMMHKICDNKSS
SMILES,growth inhibition [1],inhibition [2],inhibition [3],growth inhibition [4],outcome [5],outcome [6],outcome [7],outcome [8]
CCOC(=O)CCCc1cc(NC2CCN(C)CC2)nc(Nc2ccc(C)cc2)n1,12%,35%,-2%,90% (active),inactive,inactive,inactive,inactive
CC1(C)N=C(N)N=C(N)N1OCc1cc(Cl)c(Cl)cc1CON1C(N)=NC(N)=NC1(C)C,100% (active),36%,4%,98% (active),inactive,inactive,inactive,inactive
COC(=O)c1ccc(N2CCN(CCCCNC(=O)c3ccc(NC(=O)c4ccc(Cl)cc4)cc3)CC2)c(OC)c1,1%,11%,3%,82% (active),inactive,inactive,inactive,inactive
Clc1cccc(CNC2CCN(CC3CCCCC3)CC2)c1,24%,4%,-2%,97% (active),inactive,inactive,inactive,inactive
CC1(CCN2CCC(c3c[nH]c4cnccc34)CC2)CCCc2c(Br)cccc2C1=O (stereo not drawn),66% (active),14%,3%,101% (active),inactive,inactive,inactive,inactive
COc1ccc(C(=O)CCC(=O)N(Cc2ccc(-c3ccc(CNCCc4ccc(S(C)(=O)=O)cc4)cn3)cc2)C(C)CN(C)C)cc1F (stereo not drawn),85% (active),13%,-8%,98% (active),inactive,inactive,inactive,inactive
Cc1cc(N[C@@H](CC(C)C)C(=O)Nc2ccccc2)nc(NCCc2ccccc2)n1,87% (active),-4%,-1%,100% (active),inactive,inactive,inactive,inactive
CCOC(=O)c1ccc(NC(=O)Nc2cccc(-c3ccc(-c4nc5ccc(F)cc5[nH]4)cc3)c2)cc1,97% (active),40%,1%,101% (active),inactive,inactive,inactive,inactive
O=C(Nc1cccc(CN2CCCN(CC3CC3)CC2)c1)c1ccc(Cl)c(Cl)c1,5%,13%,4%,92% (active),inactive,inactive,inactive,inactive
COc1ccc2ncc(Cl)c(CCN3CCC(NCc4ccc5c(n4)NC(=O)CS5)CC3)c2c1,34%,26%,-2%,100% (active),inactive,inactive,inactive,inactive
CC(C)c1cccc(C(C)C)c1NC(=O)NNC(=O)c1ccc(CCN2CCC(c3nc(COCC(F)(F)F)c(-c4ccc(F)cc4)o3)CC2)cc1,34%,61% (active),-2%,88% (active),inactive,inactive,inactive,inactive
CCOc1ccccc1C1CCN(CCCCNC(=O)c2ccc(NC(=O)c3ccc(Cl)cc3)cc2)CC1,27%,13%,1%,95% (active),inactive,inactive,inactive,inactive
O=C(/C=C/c1ccc(Cl)c(Cl)c1)NCCCCCN1CCCC(CNC(=O)/C=C/c2ccccc2)C1 (stereo not drawn),6%,37%,-7%,98% (active),inactive,inactive,inactive,inactive
COC(=O)c1ccccc1N1CCN(CCCCNC(=O)c2ccc(NC(=O)c3cc(Cl)cc(Cl)c3)cc2)CC1,42%,20%,0%,100% (active),inactive,inactive,inactive,inactive
CCCCc1cc(NCC)nc(Nc2ccc(F)cc2)n1,56% (active),33%,-1%,98% (active),inactive,inactive,inactive,inactive
Cc1noc(C)c1-c1ccc2c(Nc3ccccc3C(C)(C)C)c(C(=O)NCc3ccccc3)cnc2c1,89% (active),20%,-1%,99% (active),inactive,inactive,inactive,inactive
CCOc1ccc(/C=C/C(=O)Nc2cccc3c2CCN(C)C3)cc1,3%,-2%,0%,92% (active),inactive,inactive,inactive,inactive
CN1CCN(c2ccnc3ccc(NC(=O)Nc4cccc5c(Br)cccc45)cc23)CC1,96% (active),7%,6%,100% (active),inactive,inactive,inactive,inactive

SMILES,growth inhibition [1],inhibition [2],inhibition [3],growth inhibition [4],outcome [5],outcome [6],outcome [7],outcome [8]
CC(C)(C)NCC(O)COc1ccc(Cl)cc1C1=NNC(=O)CC1 (stereo not drawn),-1%,6%,-2%,96% (active),inactive,inactive,inactive,inactive
Nc1ncc(-c2ccccc2)cc1-c1cccc2ncccc12,99% (active),82% (active),-2%,97% (active),inactive,inactive,inactive,inactive
O=C(N[C@H]1CCN(Cc2ccc(OCCN3CCCC3)c(Cl)c2)C1)c1ccc(Cl)c(Cl)c1,46%,68% (active),-1%,101% (active),inactive,inactive,inactive,inactive
c1ccc(Oc2ccc(Nc3ccnc4ccc(-c5ccccn5)cc34)cc2)cc1,10%,4%,-5%,80% (active),inactive,inactive,inactive,inactive
C[C@H](NC(=O)c1cc(-c2ccc(C(C)(C)C)cc2)no1)C(=O)O (tested in a mixture with another compound),97% (active),31%,-4%,91% (active),inactive,inactive,inactive,inactive
Cc1nnc2c(NC(=O)NC3CCCC3)cc3ccc(-c4cccc(CN(C)C)c4)cc3n12,25%,42%,3%,90% (active),inactive,inactive,inactive,inactive
CC(=O)Nc1cccc(/C=C/C(=O)N2CCC(N3CCCCC3)CC2)c1,0%,1%,1%,96% (active),inactive,inactive,inactive,inactive
NC(=O)CNC(=O)CCCN=C(N)N,-2%,20%,5%,101% (active),inactive,inactive,inactive,inactive
C=CCc1cc(Cc2cnc(N)nc2N)c2ccc(C)nc2c1OC,-1%,11%,-4%,96% (active),inactive,inactive,inactive,inactive
CC(C)(C)N1CCC(N(Cc2ccc(-c3ccc(C(F)(F)F)cc3)cc2)C(=O)Cn2c(CCc3cccc(F)c3F)cc(=O)c3cccnc32)CC1,63% (active),100% (active),-1%,102% (active),inactive,inactive,inactive,inactive
COc1c(C2CCN(CCCCNC(=O)c3ccc(-c4ccc(C(=O)C(F)(F)F)cc4)cc3)CC2)ccc2c1CCCC2,33%,99% (active),-4%,81% (active),inactive,inactive,inactive,inactive
O=C(Nc1ccc(F)c(F)c1)c1ccc(CN2CCCN(Cc3cccc(O)c3)CC2)cc1,57% (active),43%,-1%,92% (active),inactive,inactive,inactive,inactive
COc1cccc2cc(C(=O)N[C@@H](CC(C)C)C(=O)N[C@H](/C=N/NC(=O)OC(C)(C)C)CC(=O)OC(C)(C)C)oc12,57% (active),4%,0%,85% (active),inactive,inactive,inactive,inactive
CCCCOc1ccc(C(O)C(CN2CCCCC2)c2ccccc2)cc1 (stereo not drawn),84% (active),7%,3%,90% (active),inactive,inactive,inactive,inactive
O=C(Nc1cccc(OCCN2CCCC2)c1)Nc1ccc(Cl)c(Cl)c1,22%,3%,-5%,98% (active),inactive,inactive,inactive,inactive
CC(=O)c1c[nH]c2ccc(/C=C/C(=O)NC3CCC(CCN4CCc5ccc(C#N)cc5CC4)CC3)cc12 (stereo not drawn),98% (active),11%,9%,101% (active),inactive,inactive,inactive,inactive
O=c1cc(NCCCNC2CCc3ccc(Cl)cc32)[nH]c2ccccc12 (stereo not drawn),39%,-2%,3%,92% (active),inactive,inactive,inactive,inactive
CCCCN1CCN(c2cc(NS(=O)(=O)c3ccc(C(=O)Nc4ccc(C(F)(F)F)cc4)cc3)ccc2OC)CC1,20%,17%,-3%,99% (active),inactive,inactive,inactive,inactive
